# Only some compounds are listed: those with a hit (about 3.4% of all), similar ones and a draw of the others.
# VDR inh: inhibitors of human vitamin D receptor | P11473 | actives 0.93% (n = 400,000) | VDR-SRC2-3 peptide fluorescence polarization, 2 h | Potency, µM, for inactives: max response, negative = inhibition, usual class: inhibitors; also: % is scaled to controls: 0 for no effect and ±100 for the full control effect
# Target sequence (P11473 whole entry, looked up): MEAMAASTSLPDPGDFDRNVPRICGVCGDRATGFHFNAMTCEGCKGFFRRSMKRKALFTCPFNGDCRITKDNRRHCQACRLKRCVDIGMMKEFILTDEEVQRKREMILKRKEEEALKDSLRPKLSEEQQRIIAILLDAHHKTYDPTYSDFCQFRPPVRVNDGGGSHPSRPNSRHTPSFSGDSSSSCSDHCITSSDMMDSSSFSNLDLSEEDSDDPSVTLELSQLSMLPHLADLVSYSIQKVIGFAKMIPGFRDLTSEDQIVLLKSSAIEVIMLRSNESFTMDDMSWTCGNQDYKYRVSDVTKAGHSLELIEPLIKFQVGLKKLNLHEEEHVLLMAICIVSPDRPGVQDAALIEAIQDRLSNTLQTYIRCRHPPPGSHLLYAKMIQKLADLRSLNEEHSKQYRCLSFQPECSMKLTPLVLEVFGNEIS
#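 Compounds are added to VDR with labelled SRC2-3 coactivator peptide and held 2 h at room temperature. Inhibition of the VDR–peptide interaction is then read as a change in fluorescence polarization.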
# PLK1 PBD inh: PLK1 (human) polo-box domain binding inhibition. P53350. Plk1 PBD binding of FITC phosphopeptide, fluorescence polarization. Potency, µM, for the others: max response, negative = inhibition, usual class: inhibitors. actives 2.8% (n = 360,000); also: series mostly up to about 57 µM; % is scaled to controls: 0 for no effect and ±100 for the full control effect; nearly all actives have a fitted effect of over 65% in size
# Mito fusion yeast: blocks mitochondrial division or promotes mitochondrial fusion | Potency, µM (titrated, usually from 46.1 µM), inactives show at the highest dose growth rescue (activation), actives largely listed as activators | actives 0.23% (n = 320,000) | S. cerevisiae fusion-defective mutant growth rescue, CellTiterGlo 48 h | AID 485298; also: % of control where 0% means no effect; nearly all actives have a fitted effect of over 45% in size
#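 Compounds are tested for their ability to restore growth of mitochondrial fusion-defective yeast strains at non-permissive 37C in YPEG medium over 48 hours. Viability is quantified by luciferase luminescence.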
# PKM2 act: increases activity of human pyruvate kinase M2; purified PKM2, Kinase-Glo ATP luminescence, activation; response scale: 0% is enzyme alone, no compound; actives 0.34% (n = 260,000); Potency, µM (series often up to 57.5 µM), for the others: at the top dose activation, actives largely listed as activators; P14618; also: % is scaled to controls: 0 for no effect and ±100 for the full control effect; nearly all actives have a fitted effect of over 55% in size
#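 Kinase-Glo luminescence reports ATP generated from ADP (0.1 mM) and PEP (0.5 mM) by purified hPK-M2 after 1 h at room temperature, pH 7.2 imidazole buffer; intermediate enzyme activity allows detecting inhibitors and activators.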
# GCN5L2 inh: inhibitors of human GCN5L2 histone acetyltransferase | Q92830 | GCN5L2 HAT assay, ThioGlo1 CoA-SH fluorescence | Potency, µM (series often up to 58.9 µM), inactives show at the top dose activity change, negative = inhibition, most hits filed as inhibitors | actives 0.21% (n = 390,000); also: % is scaled to controls: 0 for no effect and ±100 for the full control effect
#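 Enzyme at 20nM final was mixed with library compounds for 15 min at room temperature. Peptide H3(1-25) at 75uM, acetyl-CoA at 70uM and ThioGlo1 at 50uM were then added. Plates were read immediately and after 20 min (Ex340nm/Em540nm).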
# GLS inh: blocks human kidney-isoform glutaminase activity | AID 624170 | O94925 | Potency, µM (highest dose often 45.5 µM), for the others: at the highest dose activity change, negative = inhibition, usual class: inhibitors | actives 0.21% (n = 410,000) | GLS enzymatic activity, qHTS titration; also: % is scaled to controls: 0 for no effect and ±100 for the full control effect
#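 Human kidney-isoform GLS in 45 mM KH2PO4 pH 8.2, 0.02% Tween-20, with compound, started with 1mM L-Glutamine (added stock). Glutamate oxidase/HRP/Amplex red coupled fluorescence read at start and after 30 min at RT.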
# The depositor's hits bear a star; ? = inconclusive; / = no result shown; [ ] = remark or other dose. Calls follow the shape of the dose curve; as a rule, active = well fitted curve in the direction sought with a large enough effect; inconclusive = small, poorly fitted or top-dose-only effect, or another doubt; inactive = no such curve, though single readings can be large; an effect the other way counts as inactive or inconclusive. Potency is read from the fitted curve at half-maximal effect.
SMILES,VDR inh,PLK1 PBD inh,Mito fusion yeast,PKM2 act,GCN5L2 inh,GLS inh
CNC(=O)c1cc2cccc(OC)c2oc1=O,6%,-9%,-1%,2%,3%,8%
CCOC(=O)c1c(C)oc2c1cc(O)c1ccccc12,7%,-17%,-1%,1%,-5%,7%
Oc1ccccc1-c1nnc(COc2ccccc2)o1,8%,-10%,3%,?,-7%,16%
COc1ccccc1NS(=O)(=O)c1cc(NC(=O)c2ccncc2)ccc1N1CCCC1,?,17µM*,-23%,-7%,-26%,?
CCC(CC)=NNc1ccc(S(N)(=O)=O)cc1[N+](=O)[O-],-15%,-14%,6%,18µM*,0%,-1%
CC(C)CN(C(=O)COC(=O)CCC(=O)c1ccc(F)cc1)c1c(N)n(Cc2ccccc2)c(=O)[nH]c1=O,-10%,1%,4%,/,3%,-4%
NS(=O)(=O)c1ccc(NC(=O)CN2CCN(S(=O)(=O)c3ccc(F)cc3)CC2)cc1,?,4.7µM*,-1%,/,-4%,?
CCOc1ccc(-c2cc3c(=O)n(Cc4nc(-c5ccccc5OCC)oc4C)ccn3n2)cc1Cl,-3%,/,/,/,-4%,-10%
CC1=C(C(N)=O)N2C(=O)[C@@H](NC(=O)Cc3ccccc3)C2SC1 (stereo partly drawn),-14%,/,/,/,/,/
CN(C)CC1CC/C(=C\c2ccc(O)cc2)C1=O (stereo not drawn),22µM*,6.7µM*,/,/,/,3%
CC(C)(C)N(Cc1ccccc1)C(=O)COC(=O)CSc1ccc([N+](=O)[O-])cc1,-30%,12µM*,8%,/,-9%,4%
CC(C)CC1NC(=S)N(C2CCCCC2)C1=O (stereo not drawn),-24%,3µM*,-9%,4%,12%,?
COc1ccc(C2NC(=O)C(C#N)=C(S)N2c2ccc(C)cc2)cc1OC (stereo not drawn),32µM*,?,2%,-1%,-5%,21%
COc1ccc2c(c1)C(=O)[C@H](OC(=O)NCc1ccc3c(c1)OCO3)[C@@H](c1ccc(OC)c(Br)c1)O2,3%,/,/,/,/,/
O=C(NCCOc1ccccc1)C1C(=O)Nc2ccccc2C(=O)N1C1CCCCC1 (stereo not drawn),/,-3%,/,/,/,/
CCCS(=O)(=O)NC(=O)C1(C)CCN(C(=O)c2cccc(C)c2C)C1 (stereo not drawn),/,-5%,/,/,/,12%
C=CCc1cccc2cc(C(=O)Nc3ccc(S(=O)(=O)Nc4nnc(CC)s4)cc3)c(=O)oc12,-17%,21µM*,-5%,?,27%,-17%
O=C(C=Cc1ccccn1)c1ccccc1,20µM*,?,/,/,/,-3%
CC(C(=O)Nc1ccccc1-c1ccccc1)N1CCN(Cc2ccccc2)CC1 (stereo not drawn),?,17µM*,-3%,0%,-19%,?
Cc1ccc(CN2C(=O)C(=O)c3cc(C)ccc32)cc1,?,-23%,/,/,-5%,0%
FC(F)(F)c1ccccc1NC(=S)Nc1cccc2cnccc12,4%,30µM*,-9%,-2%,3%,0%
O=C(c1ccncc1)N1CCC[C@@]2(CCN(Cc3cc(C(F)(F)F)cc(C(F)(F)F)c3)C2)C1,-25%,/,/,/,-9%,/
CCN(CC)S(=O)(=O)c1ccc(N2CCOCC2)c(NC(=O)c2cc(C)cc(C)c2)c1,3%,-3%,6%,-10%,11%,8%
CCCCC#Cc1nc(NC)c2ncn([C@@H]3O[C@H](CO)[C@@H](O)[C@H]3O)c2n1,-3%,/,1%,/,?,/
C[C@@H]1[C@H](C)CC[C@@]2(C(=O)O)CC[C@]3(C)C(=CC[C@H]4[C@@]5(C)CC[C@@H](O)C(C)(C)[C@@H]5CC[C@@]43C)[C@@H]12,-4%,/,/,/,-26%[21.4 µM],/
SMILES,VDR inh,PLK1 PBD inh,Mito fusion yeast,PKM2 act,GCN5L2 inh,GLS inh
CCC(C)Sc1nc2c(c(=O)[nH]c(=O)n2C)n1CC(O)COc1ccccc1C (stereo not drawn),16%,11µM*,12%,1%,-15%,-19%
O=C(Nc1ccccc1)/C(=C\c1ccc2c(c1)OCO2)NC(=O)c1ccco1,-29%,24µM*,4%,-3%,-9%,11%
O=C1Nc2ccccc2SC1=Cc1ccccc1,/,-5%,/,/,/,3%
Cc1ccc(NS(=O)(=O)c2ccc(NC(=O)c3ccccc3C(=O)O)cc2)c(C)c1,-13%,-5%,/,/,/,-5%
COc1cc2c(oc(=O)c3cc(C)cc(OC)c32)c2c(C3OC(C)C(O)C(C)(O)C3O)ccc(O)c12 (stereo not drawn),-23%,-6%,/,/,/,3%
CCOc1cc(NC(=O)c2ccccn2)c(OCC)cc1NC(=O)CC(C)C,-29%,21µM*,3%,1%,-1%,26%
O=C(/C=C/c1ccc(Cl)cc1Cl)Nc1cccc(S(=O)(=O)NC2=NCCC2)c1,?,17µM*,-5%,-6%,-18%,-16%
CN1CCN(c2ccc(Cl)cc2NS(=O)(=O)c2ccccc2Cl)CC1,-3%,27µM*,-20%,-8%,-1%,4%
O=C(NCc1cccc(Cl)c1)c1ccc2nc[nH]c2c1,19%,-5%,-3%,-19%,17%,4%
Nc1nnc(SCc2nc3scc(-c4ccccc4)c3c(=O)[nH]2)s1,2%,1%,-4%,4%,3%,-3%
COC(=O)c1c(C)n(-c2ccccc2)c2ccc(O)cc12,-13%,1%,-3%,?,-9%,12%
Cc1[nH]c(C)c(S(=O)(=O)N(Cc2ccccc2)C(C)(C)C)c1C(=O)N1CCCC1,-3%,?,-10%,/,2%,0%
O=C1CSC(c2ccc(F)cc2)N1c1ccccc1F (stereo not drawn),3%,-10%,-8%,/,9%,-4%
CCOC(=O)C(=CNc1cc(C)nn1-c1ccc(Cl)cc1)C(=O)OCC,-6%,-4%,2%,0%,2%,13%
Cc1scc(C(=O)N/N=C/c2ccc(Cl)s2)c1C,6%,-2%,13µM*,0%,-1%,-1%
O=C(c1ccc([N+](=O)[O-])cc1)N1CCCC1,-8%,0%,0%,-2%,0%,-8%
COc1ccc(NC(=O)Cn2nnc(C(=O)NCc3ccc4c(c3)OCO4)c2N)c(OC)c1,-29%,21µM*,-2%,/,-16%,17%
CCCCC[C@H](O)C/C=C1/C(=O)C=C[C@@H]1C/C=C\CCCC(=O)O,50µM*,/,/,/,11%,/
N#CC1=C(N)OC2=C(C(=O)CC(c3ccccc3)C2)C1c1ccc2c(c1)OCO2 (stereo not drawn),?,5%,?,3%,-11%,0%
CCOC(=O)c1sc(=S)n(-c2ccc(C)cc2)c1N,?,11µM*,-5%,-5%,-24%,-8%
